From PubChem
LGR2 inh: inhibitors of bursicon-induced Drosophila LGR2 receptor cAMP signaling | HEK293 LGR2, CRE-luciferase, bursicon-stimulated, 4 h | inhibition, % at 9.99 µM | 380,000 tested, 0.35% active | AID 720647;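 active = drop in luminescence signal, shown as inhibition above about 50% in the replicate tests, limit read from the data, passing the limit was not always enough; inconclusive = probably only some replicates passing the limit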;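 note: agonist challenge used bursicon conditioned medium at about half maximal strength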
LMP1 NFkB inh: Epstein-Barr LMP1 NF-kappaB reporter inhibition; LMP1-induced NF-kappaB luciferase reporter cells, luminescence; inhibition, % at 12.5 µM; 350,000 tested, 0.69% active; AID 504558; in the data active = inhibition above about 41%; inconclusive = no clear call, values can overlap the other calls
HSF1 inh: HSF1 inhibition; activity change, negative = inhibition, % at 7.5 µM (by protocol); 300,000 tested, 0.77% active; NIH3T3-HGL HSE-luciferase, MG132-induced, luminescence 8 h; active compounds read low;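 active = more than half of replicate wells show activity change below -50%, luminescence cut by over half; inconclusive = some wells, but at most half, below -50%; inactive = no replicate well below -50%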;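 note: luciferase reports HSF-1 transcriptional activity via heat shock element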
TWEAK-Fn14 inh: TWEAK-Fn14 signaling inhibition | TWEAK-stimulated Fn14 reporter cells, luciferase luminescence, 8 h | inhibition, % at 10 µM | 360,000 tested, 2% active | AID 1159606; in the data active = inhibition above about 50%
TROY NFkB inh: inhibitors of TROY-dependent NF-kB signaling; Q293 LMP1-TROYcd NF-kB luciferase reporter, 4 h; inhibition, % at 10 µM; 360,000 tested, 0.98% active;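 active = compounds whose plate-normalised and pattern-corrected inhibition of the luciferase reporter signal at the single screening dose is 50% or more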
HSF-1 act: increases HSF-1 driven luciferase reporter signal; NIH3T3-HGL HSF-1 luciferase reporter, MG132, 8 h; 100% = twice DMSO control signal; 300,000 tested, 1.7% active; activation, % at 9 µM;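 active = mean replicate activation of at least 50% with a set share of replicates each reaching 50%; inconclusive = only one of those two conditions met; inactive = mean below 50% and too few replicates reaching it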
A number is an active result; – = inactive; ? = inconclusive; · = no result shown. Rows were chosen to be rich in hits. Some 3.6% of all compounds tested hit in one or more screens of this group.

SMILES	LGR2 inh	LMP1 NFkB inh	HSF1 inh	TWEAK-Fn14 inh	TROY NFkB inh	HSF-1 act
O=C(Nc1cccc(Cl)c1)Nc1ccnc(-c2cccnc2)n1	–	58	–	53	–	–
CC1/C(=N/O)CC(c2ccco2)NC1c1ccco1 (stereo unspecified)	–	–	–	–	–	–
CNC[C@@H]1OCCCC[C@H](C)Oc2ccc(NC(=O)Nc3ccc(OC)cc3)cc2C(=O)N([C@@H](C)CO)C[C@@H]1C	–	·	·	·	·	·
CCCCNC(=O)Nc1nnc(C(C)(C)C)s1	·	–	–	–	–	56
C[C@@H](NC(=O)C[C@H]1C=C[C@H](NC(=O)C2CC2)[C@H](CO)O1)c1ccccc1	–	·	·	·	·	·
Cc1cc(C)n2nc(C(=O)NCc3cccc(C(F)(F)F)c3)nc2n1	–	–	–	–	51	–
O=C(CCSc1ccc(Cl)cc1)N1CCCCCC1	·	–	–	–	–	107
OC(c1ccccc1)(c1ccccc1)C1CCN(CCCOc2ccc(C(F)(F)F)cc2)CC1	107.0	·	·	·	·	·
CO[C@H]1CN(C)C(=O)c2ccc(NS(=O)(=O)c3ccccc3Cl)cc2OC[C@H](C)NC[C@H]1C	–	·	·	·	·	·
C/C(=N\NC(=O)c1ccoc1C)c1cccc2ccccc12	–	–	–	–	–	57.3
O=C(NCC[C@H]1CC[C@@H](NS(=O)(=O)c2ccc(Cl)cc2)[C@H](CO)O1)c1ccccc1F	–	·	·	·	·	·
O=C(O)C1CC(=O)N(c2ccc3c(c2)OCCO3)C1 (stereo unspecified)	·	–	–	63	–	–
Cc1ccc(/C=C/C(=O)C2C(=O)c3ccccc3C2=O)cc1	–	47.1	–	–	–	–
O=C(NNc1cccc(Cl)n1)Nc1ccc(Cl)cc1	·	–	–	–	–	77.3
O=C(OCc1cc2ccccc2[nH]c1=O)c1cccs1	–	–	–	57	–	–
Cc1c(NC(=O)C2CC(c3c(F)cccc3Cl)=NO2)c(=O)n(-c2ccccc2)n1C (stereo unspecified)	–	–	–	–	–	–
Cc1ccc(S(=O)(=O)N(C)C[C@H]2Oc3ccc(NC(=O)CCCN(C)C)cc3CC(=O)N([C@@H](C)CO)C[C@H]2C)cc1	–	·	·	·	·	·
O=C(NC1=NC2CCCCC2N1)c1ccccc1 (stereo unspecified)	–	–	·	76	–	·
CO[C@H]1CN(C)C(=O)c2cc(NC(=O)Nc3cccc(Cl)c3)ccc2OC[C@H](C)NC[C@H]1C	–	·	·	·	·	·
CCOC(=O)N=Nc1c2ccccc2c2nc3no[nH]c3nc12	101	86	-95	90	66	–
COc1ccc(CCNC(=O)c2cc3c(=O)n4ccccc4nc3n(CCN3CCOCC3)c2=N)cc1	–	–	–	63	–	–
C[C@@H](NC(=O)C[C@@H]1C[C@H]2c3cc(NC(=O)CC4CC4)ccc3O[C@H]2[C@H](CO)O1)c1ccccc1	–	·	·	·	·	·
Cc1cccc(NC(=O)CC(C)S(=O)(=O)c2ccc3c(c2)NC(=O)CO3)c1C (stereo unspecified)	–	–	–	–	–	105
Cc1ccc(C)c(S(=O)(=O)N2CCN(CC(=O)Nc3cc(C)on3)CC2)c1	·	–	–	–	–	71
O=C(C1CC(c2ccc(F)cc2)=NO1)N1CCCCC1 (stereo unspecified)	–	–	–	–	–	–
SMILES	LGR2 inh	LMP1 NFkB inh	HSF1 inh	TWEAK-Fn14 inh	TROY NFkB inh	HSF-1 act
CCC(=O)N1CCC2(CC1)CN(S(C)(=O)=O)[C@@H](CO)c1[nH]c3cc(OC)ccc3c12	–	·	·	·	·	·
O=c1c2ccccc2nnn1CSc1ccccc1	–	–	–	–	–	86
OC1CCC2CN3CCc4c([nH]c5ccccc45)C3CC2C1 (stereo unspecified)	·	·	·	–	–	·
COc1ccc(-c2nc(C#N)c(N3CCCCC3)o2)cc1	–	–	–	–	–	74
Cc1cccc(/C=C\c2nc3ccccc3c(=O)[nH]2)c1	–	–	–	–	–	–
CCn1c(=O)n(CC)c2cc(N3CCCC3)c(NC(=O)c3ccccc3OC)cc21	–	–	–	–	–	–
C[C@@H]1CN([C@H](C)CO)C(=O)c2cc(NS(=O)(=O)c3ccc(F)cc3)ccc2O[C@@H](C)CCCCO[C@H]1CN(C)Cc1ccncc1	–	·	·	·	·	·
O=C(O)c1ccc(N/N=C/c2ccc(OC(=O)c3ccccc3Cl)cc2)cc1	57.6	–	-55.1	95.8	54.7	–
C[C@H](CO)N1C[C@H](C)[C@H](CN(C)Cc2cccc(C(=O)O)c2)Oc2ncc(C#C[C@@H](C)O)cc2C1=O	–	·	·	·	·	·
C[C@H]1CN([C@@H](C)CO)C(=O)c2cc(-c3ccccc3F)cnc2O[C@H]1CN(C)C(=O)C1CCC1	–	·	·	·	·	·
O=C(Nc1nc2ccc(F)cc2s1)c1cccc(S(=O)(=O)N2CCc3ccccc32)c1	–	–	–	57	–	–
Cc1ccc(C(=O)/C=C/C(=O)c2ccc(C)cc2)cc1	–	45	–	–	–	–
Cc1cc(NC(=O)c2ccc3nc(C)sc3c2)no1	–	–	-67	–	–	–
CO[C@@H]1CN(C)C(=O)c2ccc(NS(=O)(=O)c3ccc(F)cc3)cc2OC[C@@H](C)N(C(=O)NC(C)C)C[C@H]1C	–	·	·	·	·	·
Cc1noc(C)c1S(=O)(=O)Nc1ccc2c(c1)C(=O)N([C@H](C)CO)C[C@H](C)[C@@H](CN(C)Cc1ccc(C(=O)Nc3ccccc3N)cc1)O2	–	·	·	·	·	·
Nc1ccc(C(=O)N/N=C\c2ccc(OC(=O)c3ccccc3Cl)cc2)cc1	–	–	–	–	–	–
COc1ccc(S(=O)(=O)N(C)C[C@H]2OCCCC[C@@H](C)Oc3ccc(NS(=O)(=O)c4c(C)noc4C)cc3C(=O)N([C@H](C)CO)C[C@H]2C)cc1	–	·	·	·	·	·
Cc1ccc(NN2C(=O)C=CC2=O)cc1	–	–	–	53	–	–
Cc1ccc(O)c(N=Cc2cc(Cc3ccccc3)cc([N+](=O)[O-])c2O)c1	–	–	–	–	52.3	–
Cc1nc(NC(=O)c2ccccc2)sc1C	–	–	–	–	–	58
Cc1nc2c3cc(Cl)ccc3n(CCN3CCCCC3)c2s1	–	–	–	–	–	60
O=C1CCCN1CCCN=c1c([N+](=O)[O-])nn(-c2ccc(Cl)cc2)n1O	–	–	–	–	–	62
CCOC(=O)c1c(NC(=O)CN2CCCc3ccccc32)sc(C(C)=O)c1C	–	–	–	–	–	50.2
COCC(=O)Nc1ccc2c(c1)C(=O)N(C)C[C@@H](OC)[C@@H](C)CN(Cc1cccnc1)[C@@H](C)CO2	–	·	·	·	·	·
C[C@H]1CN([C@@H](C)CO)C(=O)c2cc(C#CCN(C)C)cnc2O[C@H]1CN(C)S(C)(=O)=O	–	·	·	·	·	·
Cc1sc2ncnc(N3CCC(C(=O)Nc4ccc(OC(F)F)c(Cl)c4)CC3)c2c1C	?	–	·	–	51	·
O=C(NCc1ccccc1)c1c[nH]c2ccc(S(=O)(=O)Nc3ccc4c(c3)OCCO4)cc2c1=O	–	–	–	–	·	–
CCCNC(=O)N1CC2(C1)CN(Cc1ccccc1)[C@@H](CO)c1[nH]c3cc(OC)ccc3c12	–	·	·	·	·	·
